# Test results from the supplement of paper PMC6555819.
# Tests used:
# Experiment in all cases: PBM binding z-score (relative to random genomic background probes); higher = stronger binding; sequences stand for … in GC…GCGATTGACAGCGTAGAATGAAGG
# [1] = tested on: FXR:RXRa (NR concentration 270 nM, RXRa partner concentration 90 nM)
# Procedure, shortened: (§1)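 Ligand-free nuclear receptor dimers were bound for 1 h to custom Agilent 4×180K protein-binding microarrays. Detection used antibodies against each partner (one per run). Binding z-scores rest on regression-normalized fluorescence, with random background probes as the reference.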
# [2] = tested on: LXRa:RXRa (NR concentration 270 nM, RXRa partner concentration 90 nM)
# Procedure, shortened: as §1
# [3] = tested on: LXRa homodimer (NR concentration 270 nM)
# Procedure, shortened: as §1
# [4] = tested on: LXRb:RXRa (NR concentration 270 nM, RXRa partner concentration 90 nM)
# Procedure, shortened: as §1
# [5] = tested on: LXRb homodimer (NR concentration 270 nM)
# Procedure, shortened: as §1
# [6] = tested on: PPARa:RXRa (NR concentration 270 nM, RXRa partner concentration 90 nM)
# Procedure, shortened: as §1
# [7] = tested on: PPARg:RXRa (NR concentration 180 nM, RXRa partner concentration 90 nM)
# Procedure, shortened: as §1
# [8] = tested on: PPARg:RXRa 270nM:90nM, anti-RXR (NR concentration 270 nM, RXRa partner concentration 90 nM)
# Procedure, shortened: as §1
# [9] = tested on: PPARg:RXRa 30nM:10nM, anti-RXR (NR concentration 30 nM, RXRa partner concentration 10 nM)
# Procedure, shortened: as §1
# [10] = tested on: PPARg:RXRa 90nM:30nM, anti-RXR (NR concentration 90 nM, RXRa partner concentration 30 nM)
# Procedure, shortened: as §1
# [11] = tested on: PPARg:RXRa DBDmut IVT, anti-RXR (DBD mutation: RXRa K156A/R161A, NR concentration 270 nM, RXRa partner concentration 90 nM)
# Procedure, shortened: as §1
# [12] = tested on: PPARg:RXRa IVT, anti-PPARg (NR concentration 270 nM, RXRa partner concentration 90 nM)
# Procedure, shortened: as §1
# [13] = tested on: PPARg DBDmut:RXRa IVT, anti-PPARg (DBD mutation: PPARg1 K132A/R137A, NR concentration 270 nM, RXRa partner concentration 90 nM)
# Procedure, shortened: as §1
# [14] = tested on: PPARg DBDmut IVT, anti-PPARg (DBD mutation: PPARg1 K132A/R137A, NR concentration 270 nM)
# Procedure, shortened: as §1
# [15] = tested on: PPARg homodimer (NR concentration 180 nM)
# Procedure, shortened: as §1
# [16] = tested on: PXR:RXRa (NR concentration 270 nM, RXRa partner concentration 90 nM)
# Procedure, shortened: as §1
# [17] = tested on: PXR homodimer (NR concentration 270 nM)
# Procedure, shortened: as §1
# [18] = tested on: RARa:RXR (NR concentration 270 nM, RXRa partner concentration 90 nM)
# Procedure, shortened: as §1
# [19] = tested on: RARa homodimer (NR concentration 270 nM)
# Procedure, shortened: as §1
# [20] = tested on: RARb:RXRa (NR concentration 270 nM, RXRa partner concentration 90 nM)
# Procedure, shortened: as §1
Sequence,PBM binding z-score [1],PBM binding z-score [2],PBM binding z-score [3],PBM binding z-score [4],PBM binding z-score [5],PBM binding z-score [6],PBM binding z-score [7],PBM binding z-score [8],PBM binding z-score [9],PBM binding z-score [10],PBM binding z-score [11],PBM binding z-score [12],PBM binding z-score [13],PBM binding z-score [14],PBM binding z-score [15],PBM binding z-score [16],PBM binding z-score [17],PBM binding z-score [18],PBM binding z-score [19],PBM binding z-score [20]
TTACCAAGGTGAATGTCGTTGATCCCTCTGTAGA,0.755,0.993,-0.247,0.681,-0.413,1.51,0.279,1.04,0.788,0.922,1.97,2.48,0.0323,0.0146,0.593,0.524,-0.383,1.12,0.309,1.34
CGAACTAGGCCATTGACAGGACAGTGAATAGTAA,-0.28,-0.21,0.0668,-0.366,-0.825,1.53,2.02,1.77,0.274,0.972,6.87,5.51,1.09,0.545,0.245,-0.291,0.0591,-0.304,-0.0299,0.565
CGTCCAAGGTCAGAGAGGTCAGTTAATGCCGAGT,6.19,5.39,3.93,4.99,0.784,4.72,3.34,4.09,0.894,2.9,3.01,3.3,0.545,0.19,6.18,6.24,12.6,5.94,3.51,5.22
GCTTGTAGATCAAGGTTGAGAAAGACTAAGCTAA,-0.651,-0.5,-0.84,-0.489,-0.831,1.3,2.27,3.37,1.77,3,0.308,0.797,-0.562,-0.558,-0.108,-0.354,-0.235,-0.162,-0.337,-0.367
ATCGCAAGGTCGAAGGTGAGTATACCCACCCGAA,1.5,1.58,-0.525,1.16,-0.359,3.01,2.77,3.69,0.969,2.25,-0.513,1.21,0.246,-0.257,0.231,1.89,-0.311,2.65,-0.621,2.41
CCTATTAGTTGATCATAAGGGCAACCGAAGCTCG,0.383,0.258,0.608,0.291,0.94,0.433,0.394,0.295,0.0236,0.185,0.357,0.623,0.203,0.605,1.64,0.491,0.836,0.442,1.25,1.23
CGAACTAGGTCATTGACAGGACACTGAATAGTAA,4.3,3,0.64,2.25,0.377,4.54,7.31,6.14,3.7,5.66,8.02,7.96,2,1.46,2.02,1.66,0.493,2.18,0.218,3.69
CCGAGTAGGTTATGTGGCATTCAGGCAACGGTGA,0.192,0.353,0.0932,0.0215,-0.284,0.798,0.853,1.85,-0.095,0.651,3.28,2.2,-0.431,-0.42,0.696,-0.298,-0.313,-0.131,0.978,0.573
TCTGCTAGGTCAGTTGGACAGCTAACGAGCTGCC,0.721,0.508,-0.846,-0.0468,0.424,1.12,0.413,1.36,1.23,1.21,2.28,2.83,0.449,0.399,-0.587,-0.183,-1.13,-0.205,-1.3,3.26
CGTCCAAGGTCAAAGTCAGTGAAAGAGACTCGAA,7.61,5.36,0.709,4.03,1.64,5.87,5.41,5.32,1.82,4.19,3.22,3.56,-0.516,-0.183,2.62,3.72,0.349,4.01,1.36,5.14
CGTCAAATTTCAAGGTAACGTAACAGAAAGCAGC,0.0505,-0.0464,0.101,0.163,-0.042,0.466,0.489,-0.149,0.0887,-0.0536,-0.147,0.739,1.23,0.951,0.422,0.33,-0.166,0.634,0.311,0.427
CCTTACGGGTCACTGACAGGTTATAGCCTTTGGA,5.57,4.01,0.368,3.43,-0.148,4.99,4.28,4.31,1.31,2.99,2.98,3.74,0.266,0.106,3.2,3.83,-0.0377,4.93,0.735,3.95
CGAACTTGGTCAAGGACAGTGAATCTCCGCACGC,0.162,-0.375,-0.73,-0.622,-1.03,-0.114,0.382,0.0325,-0.999,-0.567,1.01,0.689,-0.557,-0.422,-0.784,-0.25,-0.515,-0.377,-0.435,1.34
GCTCGGAGGACAAGGTCTGAGCTTTGTCCGTAGA,-0.67,-0.493,-0.867,-0.602,-1.01,-0.36,-1.05,-0.462,-1.11,-1,-0.275,-0.493,-0.968,-1.01,-0.929,-0.656,-0.919,-0.399,-1.72,0.963
